The source of these data is PubChem BioAssay (NCATS).

Inconclusive results are not listed. Activity calls are given as the source filed them. Unless noted, the call rests on the fitted dose curve; in most records, active means well fitted inhibition curve with a large enough effect; inconclusive means small, poorly fitted or top-dose-only effect; inactive means flat fitted curve, though single readings scatter.

Assay [1] in a line: qHTS profiling for inhibitors of Plasmodium falciparum proliferation (AID 504749).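 On activity, negative = inhibition: 0% = DMSO vehicle and full inhibition = artemisinin control.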 On all read-outs here: nearly all actives have a fitted effect of over 60% in size. Conditions: P. falciparum in erythrocytes, SYBR Green DNA, 72 h; for activity, negative = inhibition: at 28.7 µM (top of the series). In a few lines: (§1)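 P. falciparum-infected erythrocytes (0.3% parasitemia, 2.5% hematocrit) incubated with compound 72 h at 37 C, 5% CO2. Parasite DNA detected by SYBR Green after lysis, overnight at room temperature; normalised to 0.29 uM artemisinin and DMSO.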
On the technique in general: Quantitative high-throughput screening tests each substance at several concentrations.

In another assay the test system is 3D7. Described as above. To be noted: P. falciparum in erythrocytes, SYBR Green DNA, 72 h; series mostly up to 28.7 µM. A digest of the protocol:
as §1

A further assay concerns AA1029. The assay is described as above. To be noted: P. falciparum in erythrocytes, SYBR Green DNA, 72 h; series mostly up to 28.7 µM. In a few lines:
as §1

A further assay deals with AS120. The description is as above. To be noted: P. falciparum in erythrocytes, SYBR Green DNA, 72 h; series mostly up to 28.7 µM. A digest of the protocol: as §1
The next assay deals with ATS189. The assay is described as above. To be noted: P. falciparum in erythrocytes, SYBR Green DNA, 72 h; series mostly up to 28.7 µM. In a few lines: as §1
A further assay concerns ATS95. The assay is described as above. Conditions: P. falciparum in erythrocytes, SYBR Green DNA, 72 h; series mostly up to 28.7 µM. A digest of the protocol:
as §1

For another assay, the system named is C2A. The description is as above. Conditions: P. falciparum in erythrocytes, SYBR Green DNA, 72 h; series mostly up to 28.7 µM. In a few lines:
as §1

The test system of the next assay is CP185. The description is as above. To be noted: P. falciparum in erythrocytes, SYBR Green DNA, 72 h; series mostly up to 28.7 µM. A digest of the protocol:
as §1

Another assay relates to CP191. The description is as above. Conditions: P. falciparum in erythrocytes, SYBR Green DNA, 72 h; series mostly up to 28.7 µM. A digest of the protocol: as §1
For a further assay, the system named is CP192. Described as above. Conditions: P. falciparum in erythrocytes, SYBR Green DNA, 72 h; series mostly up to 28.7 µM. In a few lines: as §1
A further assay relates to CP194. The description is as above. Conditions: P. falciparum in erythrocytes, SYBR Green DNA, 72 h; series mostly up to 28.7 µM. A digest of the protocol: as §1
Another assay deals with CP201. The description is as above. Conditions: P. falciparum in erythrocytes, SYBR Green DNA, 72 h; series mostly up to 28.7 µM. A digest of the protocol:
as §1

The next assay concerns CP211. The assay is described as above. Conditions: P. falciparum in erythrocytes, SYBR Green DNA, 72 h; series mostly up to 28.7 µM. In a few lines: as §1
Another assay has as its system CP215. Described as above. Conditions: P. falciparum in erythrocytes, SYBR Green DNA, 72 h; series mostly up to 28.7 µM. A digest of the protocol: as §1
Another assay deals with CP217. The assay is described as above. To be noted: P. falciparum in erythrocytes, SYBR Green DNA, 72 h; series mostly up to 28.7 µM. In a few lines: as §1
Another assay concerns CP237. The assay is described as above. Conditions: P. falciparum in erythrocytes, SYBR Green DNA, 72 h; series mostly up to 28.7 µM. A digest of the protocol:
as §1

Another assay deals with CP238. Described as above. To be noted: P. falciparum in erythrocytes, SYBR Green DNA, 72 h; series mostly up to 28.7 µM. A digest of the protocol: as §1
Assay [2] in a line: qHTS for identification of novel therapeutic agents for treatment of microphthalmiaassociated transcription factor (MiT) renal cell carcinoma (RCC) (AID 1963991; calls by dose curve). Conditions: CellTiter-Glo, 48 h; for z-score: stronger effect = lower value. A digest of the protocol: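 Three TFE3-fusion RCC cell lines (UOK109, UOK124, UOK145), 500 cells/well, were exposed to the 1912-compound MIPE 4.0 library for 48 hours at 37 C. Viability was read by CellTiter-Glo luminescence, normalised to DMSO (100%) and empty wells (0%), with 11-concentration curve fits.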

The subject of a further assay is 7G8. The assay is described as follows: qHTS profiling for inhibitors of Plasmodium falciparum proliferation (AID 504749). Further: nearly all actives have a fitted effect of over 60% in size.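 On activity, negative = inhibition: 0% = DMSO vehicle and full inhibition = artemisinin control.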 To be noted: P. falciparum in erythrocytes, SYBR Green DNA, 72 h; series mostly up to 28.7 µM. A digest of the protocol: as §1
The mark [3] stands for this setting: TFE3-RCC UOK109 viability, measured here: UOK109 Z-AUC.
Where [4] appears, read: TFE3-RCC viability, measured here: UOK124 Z-AUC.
The mark [5] stands for this setting: TFE3-RCC viability, measured here: UOK145 Z-AUC.
Potency means the concentration at half of the fitted maximal effect.

Consider `Cc1cc(O)ccc1Cl`, for which the activity, negative = inhibition in assay [1] (parasite line A) was 4.69% (inactive); in assay [1] (parasite line B) it was -0.29% (inactive). Moreover, the Potency result with 3D7, with AA1029, in the assay with AS120, in the assay with ATS189, in the assay on ATS95 and in the assay with C2A was “inactive” in each case. Besides, the Potency entry with CP185, in the assay on CP191, with CP192, in the assay on CP194, with CP211 and with CP215 was “inactive” each time. For the same compound, the Potency result in the assay on CP217, with CP237 and with CP238 was “inactive” each time. For the same compound, the result with CP201 was inactive.

For `COC1=CC(C)=C[C@@H](C)[C@@H](O)[C@@H](C)CC(C)=CC=C[C@H](OC)[C@H]([C@@H](C)[C@@H](O)[C@H](C)[C@@]2(O)C[C@@H](O)[C@H](C)[C@@H](C(C)C)O2)OC1=O`, the Potency in [2] (TFE3-RCC UOK109 viability) is 26.4 µM (active). Also, the z-score in assay [2] (setting [3]) was -1.69; in assay [2] (setting [4]), -2.76; in assay [2] (setting [5]) it was -3.22.

In the case of `COc1cccc2c1[C@]13CCN(CC4CC4)[C@H](C2)[C@]1(OC)CCC(=O)C3`, the z-score in assay [2] (setting [3]) worked out at 0.6; in [2] (setting [4]) it was 0.387; in [2] (setting [5]), 0.213.

In the case of `O=C(O)COc1ccccc1`, the activity, negative = inhibition is -0.911% (inactive) in assay [1] (parasite line A) and 7.97% (inactive) in assay [1] (parasite line B). The Potency entry with 3D7, in the assay with 7G8, with AA1029, in the assay with AS120, in the assay with ATS189 and with ATS95 was “inactive” each time. The Potency entry in the assay with C2A, with CP185, in the assay with CP191, in the assay with CP192, in the assay on CP194 and in the assay with CP211 was “inactive” throughout. Further, the Potency entry in the assay on CP215, in the assay with CP217, in the assay with CP237 and with CP238 was “inactive” in each case. Also, the result with CP201 was inactive.

As to `CC(=Cc1csc(C)n1)[C@@H]1C[C@H]2O[C@@H]2CCC[C@H](C)[C@@H](O)[C@@H](C)C(=O)C(C)(C)[C@@H](O)CC(=O)O1`, the z-score in assay [2] (setting [3]) is -3.27; in [2] (setting [4]) it was -1.59; in assay [2] (setting [5]), -2.88.

Regarding `COc1cc2cc(c1Cl)N(C)C(=O)C[C@H](OC(=O)C(C)C)[C@]1(C)O[C@H]1[C@H](C)[C@@H]1C[C@@](O)(NC(=O)O1)[C@H](OC)C=CC=C(C)C2`, the values for the z-score in assay [2] (setting [3]), in [2] (setting [4]) and in [2] (setting [5]) were -2.37, -3.1 and -1.62, respectively.

Take `CC(=O)[O][Hg][c]1ccccc1`: the Potency in assay [1] (parasite line A) is 3.98 µM (active); in assay [1] (parasite line B) it was 6.31 µM (active); in the assay on 3D7 it was 12.6 µM (active); in the assay with 7G8, 1 µM (active); in the assay on AA1029 it was 4.47 µM (active); in the assay with AS120, 3.98 µM (active). Moreover, the Potency is 11.2 µM (active) with ATS189; 4.47 µM (active) with ATS95; 5.01 µM (active) with CP185; 8.91 µM (active) in the assay with CP191; 9.53 µM (active) in the assay with CP192; 9.53 µM (active) in the assay on CP194. Moreover, the Potency in the assay with CP211 is 15.1 µM (active); with CP215 it was 6.01 µM (active); in the assay on CP217, 7.08 µM (active); in the assay with CP237, 4.47 µM (active); in the assay on CP238, 5.62 µM (active).
